# Assay results as given in PubChem BioAssay (NCATS).
# Values joined by “and” are separate entries in the source; they are usually repeats but may differ in a detail not shown here. Equal entries are not always repeated. Results filed as inconclusive are left out. A call without a number means that no potency is given here. A number with no mark means an inactive call. Active and inactive are the calls of the source. Unless noted, calls follow the shape of the dose curve; as a rule, active = well fitted curve in the direction sought with a large enough effect; inconclusive = small, poorly fitted or top-dose-only effect, or another doubt; inactive = no such curve, though single readings can be large; an effect the other way counts as inactive or inconclusive.
# Assays:
# [1] = molecular target: Cytochrome P450 2C9 (Homo sapiens) (UniProt P11712); assay: Cytochrome P450 family 2 subfamily C member 9 (CYP2C9) small molecule antagonists: luciferase biochemical (cell-free) qHTS assay (AID 1645842; active = well fitted curve in the direction sought with a large enough effect in the repeat runs; an effect the other way counts as inactive or inconclusive; also: nearly all actives have a fitted effect of over 55% in size; also: potency is read from the fitted curve at half-maximal effect; as to activity change, negative = inhibition: series mostly up to about 57 µM)
# Cytochrome P450 2C9 (Homo sapiens), sequence (P11712 whole entry, looked up): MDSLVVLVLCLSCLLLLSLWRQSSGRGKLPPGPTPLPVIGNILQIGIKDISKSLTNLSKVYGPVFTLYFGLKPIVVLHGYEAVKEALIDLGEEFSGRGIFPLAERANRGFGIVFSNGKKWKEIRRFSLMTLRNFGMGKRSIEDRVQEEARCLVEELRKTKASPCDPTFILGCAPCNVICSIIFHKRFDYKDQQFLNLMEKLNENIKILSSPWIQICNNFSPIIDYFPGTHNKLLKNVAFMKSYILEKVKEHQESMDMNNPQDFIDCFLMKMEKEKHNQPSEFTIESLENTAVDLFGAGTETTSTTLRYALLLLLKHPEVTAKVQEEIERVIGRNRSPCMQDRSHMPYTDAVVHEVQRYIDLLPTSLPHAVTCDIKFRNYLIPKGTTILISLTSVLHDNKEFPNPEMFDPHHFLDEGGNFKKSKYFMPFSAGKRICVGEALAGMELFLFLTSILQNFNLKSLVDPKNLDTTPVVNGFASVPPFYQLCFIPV
# How it was run: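 P450-Glo CYP2C9 system: proluciferin substrate with enzyme in mix containing 0.4% BSA, 10 min at room temperature, then NADPH regeneration solution added and incubated 1 h at 37C. Detection reagent stopped reaction; luminescence read after 20 min as RLU.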
# Papain (Carica papaya) = Papain (Carica papaya) (UniProt P00784); assay: Primary qHTS assay for inhibitors of the protease papain (AID 1645873);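 also: papain turnover of Z-FR-AMC read as the AMC fluorescence gain over 10 min; series mostly up to about 50 µM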
# Papain (Carica papaya), sequence (P00784 whole entry, looked up, the tested form may be a part): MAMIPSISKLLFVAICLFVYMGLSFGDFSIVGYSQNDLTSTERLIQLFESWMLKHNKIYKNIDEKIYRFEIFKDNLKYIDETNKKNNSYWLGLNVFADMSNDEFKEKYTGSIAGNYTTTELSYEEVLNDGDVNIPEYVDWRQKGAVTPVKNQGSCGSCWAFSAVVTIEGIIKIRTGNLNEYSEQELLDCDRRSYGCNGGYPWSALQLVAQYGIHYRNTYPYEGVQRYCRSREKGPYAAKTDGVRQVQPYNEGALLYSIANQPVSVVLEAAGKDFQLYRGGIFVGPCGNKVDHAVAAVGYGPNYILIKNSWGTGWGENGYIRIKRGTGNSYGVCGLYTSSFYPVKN
# [2] = Primary qHTS for inhibitors of nuclear receptor binding SET domain protein 2 (NSD2) in an isogenic RCH-ACV NSD2 p.E1099K mutant (9B) (AID 1645876); also: nearly all actives have a fitted effect of over 70% in size; also: potency is read from the fitted curve at half-maximal effect
# [3] = molecular target: N-terminal Xaa-Pro-Lys N-methyltransferase 1 (Homo sapiens) (UniProt Q9BV86); assay: Confirmatory qHTS for Inhibitors of N-terminal methyltransferase 1 (NTMT1): MTaseGlo Assay (AID 1645874); details: NTMT1 enzyme, MTase-Glo SAH luminescence; also: potency is read from the fitted curve at half-maximal effect; nearly all actives have a fitted effect of over 65% in size
# N-terminal Xaa-Pro-Lys N-methyltransferase 1 (Homo sapiens), sequence (Q9BV86 whole entry, looked up): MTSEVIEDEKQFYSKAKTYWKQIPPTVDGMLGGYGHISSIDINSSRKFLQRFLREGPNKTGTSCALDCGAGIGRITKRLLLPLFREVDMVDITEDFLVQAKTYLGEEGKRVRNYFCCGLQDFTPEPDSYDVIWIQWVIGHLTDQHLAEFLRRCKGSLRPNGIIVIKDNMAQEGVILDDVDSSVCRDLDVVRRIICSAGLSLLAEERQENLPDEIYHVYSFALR
# How it was run: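 SPKRIA peptide at 1 uM was methylated by 125 nM NTMT1 using 100 uM SAM over 30 min at room temperature, following a 15 min compound preincubation. Product SAH was detected luminescently.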
# [4] = Primary qHTS for inhibitors of nuclear receptor binding SET domain protein 2 (NSD2) in an RCH-ACV wild type WT cells (2C) (AID 1645877); also: nearly all actives have a fitted effect of over 70% in size; also: potency is read from the fitted curve at half-maximal effect
# [5] = molecular target: Rap guanine nucleotide exchange factor 3 (Homo sapiens) (UniProt O95398); assay: Confirmatory qHTS for agonist of cAMP-regulated guanine nucleotide exchange factor 3 (EPAC1) (AID 1645881);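 also: EPAC1 catalysed release of BODIPY-GDP from Rap1B seen as fluorescence loss; nearly all actives have a fitted effect of over 75% in size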
# Rap guanine nucleotide exchange factor 3 (Homo sapiens), sequence (O95398 whole entry, looked up): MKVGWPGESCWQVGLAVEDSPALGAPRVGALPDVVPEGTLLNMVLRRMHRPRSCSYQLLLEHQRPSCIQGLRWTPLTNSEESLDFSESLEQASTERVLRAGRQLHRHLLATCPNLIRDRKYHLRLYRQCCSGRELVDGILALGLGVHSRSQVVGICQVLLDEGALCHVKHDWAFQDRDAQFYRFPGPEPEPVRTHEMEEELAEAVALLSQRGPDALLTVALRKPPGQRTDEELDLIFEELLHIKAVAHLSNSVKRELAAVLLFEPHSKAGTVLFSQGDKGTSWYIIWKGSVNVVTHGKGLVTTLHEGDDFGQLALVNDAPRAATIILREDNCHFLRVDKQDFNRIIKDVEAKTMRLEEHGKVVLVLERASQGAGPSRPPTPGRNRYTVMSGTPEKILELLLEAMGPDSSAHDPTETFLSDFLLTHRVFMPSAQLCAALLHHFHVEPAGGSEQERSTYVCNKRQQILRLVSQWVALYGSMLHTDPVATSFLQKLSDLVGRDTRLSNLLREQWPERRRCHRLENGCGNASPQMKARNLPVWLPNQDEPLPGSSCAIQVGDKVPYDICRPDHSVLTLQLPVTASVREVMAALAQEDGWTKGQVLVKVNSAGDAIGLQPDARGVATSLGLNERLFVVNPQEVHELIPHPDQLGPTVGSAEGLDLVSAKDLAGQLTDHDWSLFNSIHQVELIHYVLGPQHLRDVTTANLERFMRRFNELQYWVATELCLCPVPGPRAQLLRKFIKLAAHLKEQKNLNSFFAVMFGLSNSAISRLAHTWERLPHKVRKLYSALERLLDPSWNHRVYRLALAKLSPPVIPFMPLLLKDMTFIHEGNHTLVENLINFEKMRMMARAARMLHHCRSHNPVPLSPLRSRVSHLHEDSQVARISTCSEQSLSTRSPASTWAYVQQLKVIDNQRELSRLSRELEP
# [6] = molecular target: Rap guanine nucleotide exchange factor 4 (Homo sapiens) (UniProt Q8WZA2); assay: Confirmatory qHTS for agonist of cAMP-regulated guanine nucleotide exchange factor 4 (EPAC2) (AID 1645884);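 also: nucleotide exchange releases bodipy-GDP from Rap1 and this lowers its fluorescence; nearly all actives have a fitted effect of over 65% in size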
# Rap guanine nucleotide exchange factor 4 (Homo sapiens), sequence (Q8WZA2 whole entry, looked up): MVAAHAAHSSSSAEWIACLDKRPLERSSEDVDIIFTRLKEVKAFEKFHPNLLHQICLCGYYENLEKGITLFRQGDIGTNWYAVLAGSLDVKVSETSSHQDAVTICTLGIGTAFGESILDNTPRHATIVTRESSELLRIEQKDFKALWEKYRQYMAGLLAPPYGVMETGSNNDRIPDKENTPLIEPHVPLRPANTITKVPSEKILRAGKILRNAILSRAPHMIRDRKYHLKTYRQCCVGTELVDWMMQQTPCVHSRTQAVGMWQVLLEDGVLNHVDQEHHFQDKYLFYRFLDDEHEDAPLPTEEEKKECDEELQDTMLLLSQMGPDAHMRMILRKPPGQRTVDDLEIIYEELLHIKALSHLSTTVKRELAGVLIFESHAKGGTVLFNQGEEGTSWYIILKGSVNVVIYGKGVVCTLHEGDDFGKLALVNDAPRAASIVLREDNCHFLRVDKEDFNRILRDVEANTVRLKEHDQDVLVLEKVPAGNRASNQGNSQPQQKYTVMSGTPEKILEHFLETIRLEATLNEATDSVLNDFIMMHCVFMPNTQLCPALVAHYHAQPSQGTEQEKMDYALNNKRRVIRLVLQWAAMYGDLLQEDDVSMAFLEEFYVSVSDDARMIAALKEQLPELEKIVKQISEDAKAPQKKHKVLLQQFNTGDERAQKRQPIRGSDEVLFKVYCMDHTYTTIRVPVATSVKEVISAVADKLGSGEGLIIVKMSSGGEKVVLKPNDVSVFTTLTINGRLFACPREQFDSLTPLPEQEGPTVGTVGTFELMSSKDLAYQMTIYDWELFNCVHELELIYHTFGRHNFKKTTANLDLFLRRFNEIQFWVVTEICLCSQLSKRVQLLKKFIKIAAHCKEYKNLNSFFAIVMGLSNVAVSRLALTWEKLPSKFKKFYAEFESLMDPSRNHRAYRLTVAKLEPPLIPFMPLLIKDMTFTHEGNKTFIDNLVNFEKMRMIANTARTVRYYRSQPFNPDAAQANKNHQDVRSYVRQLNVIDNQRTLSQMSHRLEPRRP
# [7] = molecular target: Rap guanine nucleotide exchange factor 4 (Homo sapiens) (UniProt Q8WZA2); assay: Confirmatory qHTS for antagonist of cAMP-regulated guanine nucleotide exchange factor 4 (EPAC2) (AID 1645885); also: nearly all actives have a fitted effect of over 25% in size; also: potency is read from the fitted curve at half-maximal effect
# [8] = molecular target: Rap guanine nucleotide exchange factor 3 (Homo sapiens) (UniProt O95398); assay: Confirmatory qHTS for antagonist of cAMP-regulated guanine nucleotide exchange factor 3 (EPAC1) (AID 1645880); also: nearly all actives have a fitted effect of over 55% in size
# How it was run: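 Released BODIPY-GDP fluoresces less than Rap1-bound BODIPY-GDP; the signal is followed at 480/540 nm at 5-min intervals over 30 min, after 5 min at room temperature. Reactions contain 100 nM EPAC1, 250 nM RAP1B-BODIPY-GDP and 50 uM GDP; results are normalized to ATA and DMSO.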
smiles,measurement,setting,value
CC(CN1c2ccccc2Sc2ccccc21)N(C)C (stereo not drawn),Potency,[1],inactive
same,Potency,Papain (Carica papaya),inactive
same,Potency,[2],16.8 µM (active)
C=Cc1c(C)c2cc3[nH]c(cc4nc(cc5nc(cc1[nH]2)C(C)=C5CCC(=O)O)C(CCC(=O)O)=C4C)c(C)c3C=C,Potency,[1],inactive
same,Potency,Papain (Carica papaya),inactive
same,Potency,[3],34.5 µM (active)
CC(C)(C)C(=O)C(Oc1ccc(Cl)cc1)n1ccnc1 (stereo not drawn),Potency,[1],2.75 µM (active)
CCN(CC)C(C)CN1c2ccccc2Sc2ccccc21 (stereo not drawn),Potency,[1],inactive
same,Potency,Papain (Carica papaya),inactive
same,Potency,[2],inactive
same,Potency,[4],inactive
same,Potency,[5],inactive
same,Potency,[6],inactive
same,Potency,[7],55.5 µM (active)
COc1ccc2[nH]c(S(=O)Cc3ncc(C)c(OC)c3C)nc2n1 (stereo not drawn),Potency,[1],10.7 µM (active)
same,Potency,[3],35.5 µM (active)
same,Potency,[2],inactive
same,Potency,[4],inactive
C[C@](N)(Cc1ccc(O)cc1)C(=O)O,"activity change, negative = inhibition",[1],1.65% [at 4.83 µM]
same,Potency,Papain (Carica papaya),inactive
same,"activity change, negative = viability loss",[2],-3.71% [at 4.96 µM]
same,outcome,[4],inactive [at 4.96 µM]
Cc1ccc(C(C)C)cc2c(C)ccc1-2,Potency,[1],inactive
same,Potency,[2],inactive
CC(C)C(=O)c1c(C(C)C)nn2ccccc12,Potency,[1],inactive
same,Potency,Papain (Carica papaya),inactive
same,Potency,[2],inactive
same,Potency,[4],inactive
CC(C(O)c1ccc(O)cc1)N1CCC(Cc2ccccc2)CC1 (stereo not drawn),Potency,[1],inactive
same,Potency,Papain (Carica papaya),inactive
CC[C@H]1CN2CCc3cc(OC)c(OC)cc3[C@@H]2C[C@@H]1C[C@H]1NCCc2cc(OC)c(OC)cc21,Potency,[1],inactive
same,Potency,Papain (Carica papaya),inactive
same,Potency,[2],84.1 nM (active) and 132 nM (active)
same,Potency,[4],59.6 nM (active) and 118 nM (active)
Cc1cc(C(C#N)c2ccc(Cl)cc2)c(Cl)cc1NC(=O)c1cc(I)cc(I)c1O (stereo not drawn),Potency,[1],21.9 µM (active)
CN(C)CCCN1c2ccccc2CCc2ccccc21,Potency,[1],inactive
CC(=O)O[C@@]12CO[C@@H]1C[C@H](O)[C@@]1(C)C(=O)[C@H](O)C3=C(C)[C@@H](OC(=O)[C@H](O)[C@@H](NC(=O)OC(C)(C)C)c4ccccc4)C[C@@](O)([C@@H](OC(=O)c4ccccc4)[C@H]21)C3(C)C,Potency,[1],inactive
same,Potency,[2],0.0027 µM (active)
same,Potency,[4],0.0021 µM (active)
CSc1ccc2c(c1)N(CCC1CCCCN1C)c1ccccc1S2 (stereo not drawn),Potency,[1],inactive
same,Potency,Papain (Carica papaya),inactive
same,Potency,[2],5.96 µM (active)
same,Potency,[4],3.76 µM (active)
[Cl][In]([Cl])[Cl],Potency,[1],inactive
same,Potency,[3],4.91 µM (active)
same,Potency,[2],24.3 µM (active)
C#CCN(C)Cc1ccccc1,Potency,[1],inactive
same,Potency,Papain (Carica papaya),inactive
same,Potency,[2],inactive
same,Potency,[4],inactive
CN1CCN(C2Cc3ccccc3Sc3ccc(Cl)cc32)CC1 (stereo not drawn),Potency,[1],8.49 µM (active)
same,Potency,Papain (Carica papaya),inactive
CC(=O)c1ccc2c(c1)N(CCCN(C)C)c1ccccc1S2,Potency,[1],inactive
same,Potency,Papain (Carica papaya),inactive
CN(C)CC[C@@H](c1ccc(Cl)cc1)c1ccccn1,Potency,[1],inactive
same,Potency,Papain (Carica papaya),inactive
same,Potency,[2],inactive
same,Potency,[4],inactive
CN1CCCCC1CCN1c2ccccc2Sc2ccc(S(C)=O)cc21 (stereo not drawn),Potency,[1],inactive
CC(CN(C)C)CN1c2ccccc2CCc2ccccc21 (stereo not drawn),Potency,[1],inactive
same,Potency,Papain (Carica papaya),inactive
CC[C@@]1(c2ccccc2)NC(=O)N(C)C1=O,Potency,[1],inactive
same,Potency,[2],inactive
same,Potency,[4],inactive
CNCC(O)c1ccc(O)c(O)c1 (stereo not drawn),Potency,[1],inactive
same,Potency,Papain (Carica papaya),inactive
same,Potency,[2],inactive
CN1CCC[C@@H]1Cc1c[nH]c2ccc(CCS(=O)(=O)c3ccccc3)cc12,Potency,[1],13.8 µM (active)
same,Potency,Papain (Carica papaya),inactive
same,Potency,[2],inactive
same,Potency,[4],inactive
COCCOC(=O)C1=C(C)NC(C)=C(C(=O)OC/C=C/c2ccccc2)C1c1cccc([N+](=O)[O-])c1 (stereo not drawn),Potency,[1],0.0617 µM (active)
same,Potency,Papain (Carica papaya),inactive
same,Potency,[2],15 µM (active)
same,Potency,[4],21.1 µM (active)
same,Potency,[5],inactive
same,Potency,[6],inactive
CCN(CC)CCSC(=O)C(c1ccccc1)c1ccccc1,Potency,[1],13.8 µM (active)
Cc1cc(CC(=O)O)n(C)c1C(=O)c1ccc(Cl)cc1,Potency,[1],inactive
CNC(=O)Oc1ccc2c(c1)[C@]1(C)CCN(C)[C@@H]1N2C,Potency,[1],inactive
same,Potency,Papain (Carica papaya),inactive
same,Potency,[2],inactive
same,Potency,[4],inactive
same,Potency,[8],inactive
same,Potency,[5],inactive
same,Potency,[6],inactive
same,Potency,[7],inactive
CCCCN(CCCC)CC(O)c1cc(Cl)cc2c1-c1ccc(Cl)cc1/C2=C/c1ccc(Cl)cc1 (stereo not drawn),Potency,[1],21.9 µM (active)
same,Potency,Papain (Carica papaya),inactive
same,Potency,[2],15 µM (active)
same,Potency,[4],13.3 µM (active)
CNCCCC1c2ccccc2C=Cc2ccccc21,Potency,[1],inactive
same,Potency,Papain (Carica papaya),inactive
C[C@@H](O)[C@H](N)C(=O)O,Potency,[1],inactive
same,Potency,[2],inactive
same,Potency,[4],inactive
NC(CSCC(=O)O)C(=O)O (stereo not drawn),Potency,[1],inactive
CC(=O)Oc1ccc(C2(c3ccc(OC(C)=O)cc3)C(=O)Nc3ccccc32)cc1,Potency,[1],5.49 µM (active)
same,Potency,[2],inactive
CCN(CC)CCNC(=O)c1c(C)[nH]c(/C=C2\C(=O)Nc3ccc(F)cc32)c1C,Potency,[1],inactive
same,Potency,[3],30.8 µM (active)
same,Potency,[2],3.76 µM (active) and 3.32 µM (active)
same,Potency,[4],2.99 µM (active) and 3.72 µM (active)
